Measurements: PubChem BioAssay
Values without a mark were called inactive. How the calls were made is not given here. Numbered stars: 1 amine (or outer) side, 2 acyl side, 3 side chain; on linkers, the order of the positions; unused ones are H or OH. Bridge positions count the residues as written; N and C are the ends. Square brackets hold non-standard residues; d marks the D form. Peptide text beside a SMILES is read from it. * marks the point of attachment. ξ: configuration not given here. ΔAla(Z-3-ureido) = NC(=O)N/C=C(\N)C(=O)O; X2 = NC1=NC(O)CC(C(N[*:1])C(=O)[*:2])N1; ξβ3hOrn = NCCCC(N)CC(=O)*; Dap = NC[CH](N)C(=O)O

Test: hESC survival regulators, cell-based (AID 493140);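 further: cells exposed to compounds for four days before counting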
Conditions: human embryonic stem cell survival screen; active compounds read high
Compound `Nc1ncc2[nH]cnc2n1` has a survival of 108. For `O=[N+]([O-])c1ccc(Oc2ccc(Br)cc2)c(C(O)[P+](=O)O)c1` (stereo not given), the survival was 83.4. For `CCCCC/C=C\C/C=C\C/C=C\CCCCCCC(=O)O[C@H](COCCCCCCCCCCCCCCCC)COP(=O)([O-])OCC[N+](C)(C)C`, the survival was 71.5. `CCCCCCCCCCCCC/C=C/[C@@H](O)[C@H](COP(=O)([O-])OCC[N+](C)(C)C)NC(=O)CCCCCCCCCCCCCCCCC` gave a survival of 81.8. For `CCCCCCCC/C=C\C/C=C\C=C\C(O)CCCC(=O)O` (stereo not given), the survival was 116. `CCCCC/C=C\C[C@@H](O)/C=C/C=C/C=C/[C@@H](O)CCCC(=O)O` showed a survival of 77.1. In the case of `CC1(C)S[C@@H]2[C@H](NC(=O)C3(N)CCCCC3)C(=O)N2[C@H]1C(=O)O`, the survival is reported as 3.83. Work on `COc1ccc2nccc(C(=O)O)c2c1` yielded a survival of 19.9. `CCCCC/C=C\C\C=C/C=C/C=C/[C@@H](SCC(NC(=O)CCC(N)C(=O)O)C(=O)NCC(=O)O)[C@@H](O)CCCC(=O)O` (stereo not given in full) showed a survival of 90.2. With `CC(=O)CC(=O)[C@@]1(O)CC[C@H]2[C@@H]3C=C(C)C4=CC(=O)CC[C@@H]4[C@H]3CC[C@@]21C` the survival was 10.6. `CCO[C@@H]1O[C@H](C(COCc2ccccc2)OCc2ccccc2)[C@@H](OCc2ccccc2)C1O` (stereo not given in full) gave a survival of 10.8. `NC(=O)c1ccc[n+]([C@H]2O[C@@H](COP(=O)([O-])OP(=O)(O)OC[C@H]3O[C@@H](n4cnc5c(N)ncnc54)C(O)[C@H]3O)C(O)[C@H]2O)c1` (stereo not given in full) showed a survival of 4.5. Work on `C[N+](C)(CCCOc1ccccc1)c1ccccc1` yielded a survival of 5.92. `NC(=O)c1ncn([C@@H]2O[C@H](CO)[C@H](O)C2O)n1` (stereo not given in full) gave a survival of 1.33. Work on `C[C@@H](O)CCC[C@H](O)/C=C/[C@@H]1[C@@H](C/C=C\CCCC(=O)O)[C@@H](O)C[C@H]1O` yielded a survival of 102. For `CCCCCC#CC[C@@H](O)/C=C/C=C/C=C\[C@@H](O)CCCC(=O)O`, the survival was 71.7. `CC1O[C@@H](O[C@@H]2C(CO)O[C@@H](OCC3O[C@@H](OC(=O)C45CC[C@@H](C)[C@H](C)[C@H]4C4=CC[C@@H]6[C@@]7(C)C[C@@H](O)[C@H](O)[C@@](C)(CO)C7CC[C@@]6(C)[C@]4(C)CC5)C(O)[C@H](O)[C@@H]3O)C(O)[C@@H]2O)C(O)[C@@H](O)[C@H]1O` (stereo not given in full) gave a survival of 9.83. Work on `O=C(O)CCC[C@H](O)\C=C/C=C/C=C/[C@H](O)C/C=C\CCCCCO` yielded a survival of 75.2. With `CCCCCCCN[C@H]1CCC[C@@H]1CCCCCCC(=O)O` the survival was 114. Work on `C=Cc1c(C)c2cc3nc(cc4[nH]c(cc5nc(cc1[nH]2)C(C)=C5CCC(=O)O)c(CCC(=O)OC)c4C)[C@@]1(C)C3=CC=C(C(=O)OC)C1C(=O)OC` (stereo not given in full) (tested in a mixture with another compound) yielded a survival of 12.9. Compound `CC/C=C\C/C=C\C/C=C\C/C=C\C/C=C\CCC(=O)O[C@H](COCCCCCCCCCCCCCCCC)COP(=O)([O-])OCC[N+](C)(C)C` has a survival of 83.1. Compound `CN(N=O)C(=O)NC1[C@@H](O)OC(CO)[C@@H](O)[C@H]1O` (stereo not given in full) has a survival of 8.42. Compound `CCCCC[C@H](O)/C=C/C=C\CCCCCCCCCC(=O)O` has a survival of 73.3. In the case of `CC(C)C[C@H](NC(=O)[C@H](CCC(=O)O)NC(=O)CNC(=O)c1ccc(/C=C/C(=O)O)cc1)C(N)=O`, the survival is reported as 88.2. `CCCCC[C@H](O)/C=C/C=C/C/C=C\CCCC(=O)O` gave a survival of 94.8. `CCCCC[C@H](O)/C=C/C=C/C=C/[C@@H](O)C/C=C\CCCC(=O)O` gave a survival of 92.6. `CCCCC/C=C\C[C@H](O)/C=C/C=C/C=C/[C@@H](O)CCCC(=O)O` showed a survival of 96.2. `NCCCC(N)CC(=O)NC1CNC(=O)C(C2CC(O)N=C(N)N2)NC(=O)/C(=C/NC(N)=O)NC(=O)C(CO)NC(=O)C(CO)NC1=O` (stereo not drawn) (ξβ3hOrn-[Dap]SS[ΔAla(Z-3-ureido)][X2]; lactam 1-C; configuration not given here) showed a survival of 10.8. Compound `CCCCC[C@H](O)/C=C/C=C\C=C\[C@@H](O)C/C=C\CCCC(=O)O` has a survival of 135. In the case of `Cc1cc(=O)c2c(O)c3c(O)cc(O)c4c5c(O)cc(O)c6c(O)c7c(=O)cc(C)c8c1c2c(c34)c(c65)c78`, the survival is reported as 52.2.
